PubChem BioAssay (Tox21)
Records with an inconclusive call do not appear. Activity calls are given as the source filed them. Calls follow the shape of the dose curve; as a rule, active = well fitted curve in the direction sought with a large enough effect in the repeat runs; inconclusive = weak or mixed curves; inactive = no such curve, though single readings can be large; an effect the other way counts as inactive or inconclusive.

Assays:
[1] = qHTS RealTime-Glo MT Cell Viability Assay in HepG2 cells - 8 hour (AID 1224873); also: nearly all actives have a fitted effect of over 55% in size
In short: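 Real-time viability: cells seeded at 600 per well together with NanoLuc and cell-permeant prosubstrate, compounds added after 5 h incubation. Luminescence tracked at 0, 8, 16, 24, 32 and 40 h of exposure.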

[2] = qHTS RealTime-Glo MT Cell Viability Assay in HEK293 cells - 40 hour (AID 1224874); settings: RealTime-Glo luminescence; max response: stronger effect = lower value; also: nearly all actives have a fitted effect of over 50% in size
In short: (§1)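 Nonlytic bioluminescent viability monitoring. HEK293 at 600 cells/well with reagent; 5 h settle; compound transfer by pintool; plates held at 37 C and read at set time points.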

[3] = A CellTox Green Cytotoxicity Assay to monitor cytotoxicity in HEK293 cells - 24 hour (AID 1224875); also: series mostly up to about 77 µM; nearly all actives have a fitted effect of over 45% in size
In short: (§2)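 Cytotoxicity was tracked continuously in HEK293 cells by a DNA-binding dye excluded from viable cells. Compounds were transferred in DMSO 5 h after seeding; fluorescence was recorded at intervals up to 40 h.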

[4] = A CellTox Green Cytotoxicity Assay to monitor cytotoxicity in HepG2 cells - 16 hour (AID 1224876); also: nearly all actives have a fitted effect of over 45% in size
In short: (§3)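 Real-time, homogeneous cytotoxicity readout: dead-cell DNA staining by CellTox Green in HepG2 monolayers, fluorescence measured at timed intervals up to 40 h of continuous compound exposure.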

[5] = qHTS RealTime-Glo MT Cell Viability Assay in HepG2 cells - 32 hour (AID 1224877); also: nearly all actives have a fitted effect of over 55% in size
In short: (§4)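 HepG2 cells (600/well) were dispensed with RealTime-Glo reagents, incubated 5 h at 37 °C, then treated with compounds in DMSO for up to 40 h. Nonlytic NanoLuc luminescence reflecting viable cells was read at each stated time point.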

[6] = A CellTox Green Cytotoxicity Assay to monitor cytotoxicity in HepG2 cells - 24 hour (AID 1224878); also: nearly all actives have a fitted effect of over 45% in size
In short: as §3

[7] = A CellTox Green Cytotoxicity Assay to monitor cytotoxicity in HepG2 cells - 40 hour (AID 1224879); also: nearly all actives have a fitted effect of over 40% in size
In short: as §3

[8] = A CellTox Green Cytotoxicity Assay to monitor cytotoxicity in HEK293 cells - 32 hour (AID 1224881); also: nearly all actives have a fitted effect of over 40% in size
In short: as §2

[9] = A CellTox Green Cytotoxicity Assay to monitor cytotoxicity in HepG2 cells - 0 hour (AID 1224882); also: nearly all actives have a fitted effect of over 35% in size
In short: as §3

[10] = A CellTox Green Cytotoxicity Assay to monitor cytotoxicity in HepG2 cells - 32 hour (AID 1224883); also: nearly all actives have a fitted effect of over 50% in size
In short: as §3

[11] = A CellTox Green Cytotoxicity Assay to monitor cytotoxicity in HEK293 cells - 8 hour (AID 1224884); also: nearly all actives have a fitted effect of over 35% in size
In short: as §2

[12] = qHTS RealTime-Glo MT Cell Viability Assay in HepG2 cells - 16 hour (AID 1224885); also: nearly all actives have a fitted effect of over 50% in size
In short: as §4

[13] = qHTS RealTime-Glo MT Cell Viability Assay in HEK293 cells - 24 hour (AID 1224886); also: top concentration of the series differs between compounds; nearly all actives have a fitted effect of over 50% in size
In short: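 HEK293 cells seeded with NanoLuc/prosubstrate reagent, rested 5 h at 37 C, then dosed and kept at 37 C up to 40 h. Nonlytic real-time luminescence from viable cells read at 0, 8, 16, 24, 32 and 40 h.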

[14] = qHTS RealTime-Glo MT Cell Viability Assay in HEK293 cells - 8 hour (AID 1224887)
In short: as §1

[15] = A CellTox Green Cytotoxicity Assay to monitor cytotoxicity in HEK293 cells - 16 hour (AID 1224888); also: nearly all actives have a fitted effect of over 35% in size
In short: as §2

[16] = qHTS RealTime-Glo MT Cell Viability Assay in HepG2 cells - 0 hour (AID 1224889); also: nearly all actives have a fitted effect of over 50% in size
In short: as §4

[17] = A CellTox Green Cytotoxicity Assay to monitor cytotoxicity in HepG2 cells - 8 hour (AID 1224890); also: nearly all actives have a fitted effect of over 45% in size
In short: as §3

[18] = qHTS assay to identify small molecule antagonists of the estrogen receptor alpha (ER-alpha) signaling pathway using the BG1 cell line in the presence of 0.1 nM 17-beta-estradiol - cell viability counter screen (AID 1259241); also: nearly all actives have a fitted effect of over 40% in size
In short: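 Live-cell protease activity (CellTiter-Fluor fluorescence, 30 min) was read in the same wells after VM7Luc4E2 cells had been exposed to compounds with 0.1 nM 17beta-estradiol for 22 hr at 37C.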

[19] = qHTS assay to identify small molecule antagonists of the androgen receptor (AR) signaling pathway using the MDA cell line in the presence of 0.5 nM R1881 - cell viability counter screen (AID 1259242); also: nearly all actives have a fitted effect of over 45% in size
In short: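 Cytotoxicity toward MDA-kb2 cells is measured by CellTiter-Fluor live-cell protease fluorescence after 16 hr compound exposure at 37C in the presence of 0.5 nM R1881 stimulator.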

[20] = qHTS RealTime-Glo MT Cell Viability Assay in HEK293 cells - 0 hour (AID 1224880)
In short: as §1
% is scaled to controls: 0 for no effect and ±100 for the full control effect.

C=CN1CCCCCC1=O
inactive: outcome [1] | max response [2] 3.47% | outcome [3] | outcome [4] | Potency [5] | outcome [6] | Potency [7] | outcome [8] | Potency [9] | Potency [10] | outcome [11] | outcome [12] | Potency [13] | Potency [14] | outcome [15] | Potency [16] | outcome [17] | outcome [18] | outcome [19]

N[C@H](C(=O)O)[C@@H](O)c1ccc(O)c(O)c1
inactive: outcome [1] | max response [2] 0.604% | outcome [3] | outcome [4] | Potency [5] | outcome [6] | Potency [7] | outcome [8] | Potency [9] | Potency [10] | outcome [11] | Potency [13] | Potency [14] | outcome [15] | Potency [16] | outcome [18] | outcome [19]

O=S(=O)(O)c1cc(O)c(O)c(S(=O)(=O)O)c1
inactive: outcome [1] | max response [2] 0.173% | outcome [3] | outcome [4] | Potency [5] | outcome [6] | Potency [7] | outcome [8] | Potency [9] | Potency [10] | outcome [11] | outcome [12] | Potency [13] | Potency [14] | outcome [15] | Potency [16] | outcome [17] | outcome [18] | outcome [19]

Cc1coc2ccccc2c1=O
inactive: outcome [1] | max response [2] -0.146% | outcome [3] | outcome [4] | Potency [5] | outcome [6] | Potency [7] | Potency [20] | outcome [8] | Potency [10] | outcome [11] | outcome [12] | Potency [14] | Potency [16] | outcome [17] | outcome [18] | outcome [19]

CN(C)CCCN(C)CCCN(C)C
inactive: outcome [1] | max response [2] -6.89% | outcome [3] | outcome [4] | Potency [5] | outcome [6] | Potency [20] | outcome [8] | Potency [9] | Potency [10] | outcome [11] | outcome [12] | Potency [13] | Potency [14] | outcome [15] | Potency [16] | outcome [17] | outcome [18] | outcome [19]

CCOC(=O)OC(C)OC1=C(C(=O)Nc2ccccn2)N(C)S(=O)(=O)c2ccccc21 (stereo not given)
inactive: outcome [1] | max response [2] 1.81% | outcome [3] | outcome [4] | Potency [5] | outcome [6] | Potency [7] | Potency [20] | outcome [8] | Potency [10] | outcome [11] | Potency [13] | Potency [14] | outcome [15] | Potency [16] | outcome [17] | outcome [18] | outcome [19]

CC(C)(C)c1ccc(-c2ccc(C(C)(C)C)cc2)cc1
inactive: outcome [1] | max response [2] -2.15% | outcome [3] | outcome [4] | Potency [5] | outcome [6] | Potency [7] | outcome [8] | Potency [9] | Potency [10] | Potency [13] | Potency [14] | outcome [15] | Potency [16] | outcome [17] | outcome [18] | outcome [19]

[O-][n+]1cccc(CO)c1
inactive: outcome [1] | max response [2] 8.89% | outcome [3] | outcome [4] | Potency [5] | outcome [6] | Potency [7] | outcome [8] | Potency [9] | Potency [10] | outcome [11] | outcome [12] | Potency [13] | Potency [14] | outcome [15] | Potency [16] | outcome [17] | outcome [18] | outcome [19]

NO
inactive: outcome [1] | max response [2] -12.7% | outcome [3] | outcome [4] | Potency [5] | outcome [6] | Potency [7] | outcome [8] | Potency [9] | Potency [10] | outcome [11] | outcome [12] | Potency [13] | Potency [14] | outcome [15] | Potency [16] | outcome [17] | outcome [18] | outcome [19]

C=CC(C)(CCC=C(C)C)OC(=O)CC (stereo not given)
inactive: outcome [1] | max response [2] -1.4% | outcome [3] | outcome [4] | Potency [5] | outcome [6] | Potency [7] | Potency [20] | outcome [8] | Potency [10] | outcome [11] | outcome [12] | Potency [13] | Potency [14] | Potency [16] | outcome [17] | outcome [18] | outcome [19]

OCCc1ccccn1
inactive: outcome [1] | max response [2] 3.13% | outcome [3] | outcome [4] | Potency [5] | outcome [6] | Potency [7] | Potency [20] | outcome [8] | Potency [10] | outcome [11] | Potency [13] | Potency [14] | outcome [15] | Potency [16] | outcome [17] | outcome [18] | outcome [19]

CCCCCCCCCCCCCCC(=O)O
inactive: outcome [1] | max response [2] 23.9% | outcome [3] | outcome [4] | Potency [5] | outcome [6] | Potency [7] | outcome [8] | Potency [9] | Potency [10] | outcome [11] | outcome [12] | Potency [13] | Potency [14] | outcome [15] | Potency [16] | outcome [17] | outcome [18] | outcome [19]

CC(CO)(CO)[N+](=O)[O-]
inactive: outcome [1] | max response [2] 3.85% | outcome [3] | outcome [4] | Potency [5] | outcome [6] | Potency [7] | outcome [8] | Potency [9] | Potency [10] | outcome [11] | outcome [12] | Potency [13] | Potency [14] | outcome [15] | Potency [16] | outcome [18] | outcome [19]

CCCCc1ccc2c(n1)[C@@H](c1ccc(OC)cc1C[C@H](C)C(=O)O)[C@H](C(=O)O)[C@H]2c1ccc2c(c1)OCO2
inactive: outcome [1] | max response [2] 0.185% | outcome [3] | outcome [4] | Potency [5] | outcome [6] | Potency [7] | outcome [8] | Potency [9] | Potency [10] | outcome [11] | outcome [12] | Potency [13] | Potency [14] | outcome [15] | Potency [16] | outcome [18] | outcome [19]
